From PubChem BioAssay (NCATS)
Records with an inconclusive call do not appear. Entries that show only a call come without a potency. Activity calls are given as the source filed them. Calls come from the whole dose curve; as a rule, active = well fitted inhibition curve with a large enough effect; inconclusive = small, poorly fitted or top-dose-only effect; inactive = flat fitted curve, though single readings scatter.

Assay: qHTS to identify inhibitors of the type 1 interferon - major histocompatibility complex class I in skeletal muscle: primary screen against the NCATS Pharmaceutical Collection (AID 1347407);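 note: luminescence of HiBiT knocked into endogenous HLA-B as interferon-induced MHC class I level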
Conditions: human skeletal muscle cells, IFN-b-induced MHC-I HiBiT luminescence, 24 h; series mostly up to 45.9 µM
In short: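 A qHTS format is used: 8-point, 1:5 compound series with 46 uM top final concentration, applied alongside 4 ng/ml IFN-beta to HLA-B*08:01-HiBiT knock-in myoblasts. Luminescence is measured after 24 h treatment.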

SMILES | Potency
CCNC(=O)NCc1cccc(Cl)c1 | inactive
C=CCN1CCc2nc(N)sc2CC1 | inactive
CC(C)[N+](C)(C)CC(O)COc1cccc2ccccc12 (centres undefined) | inactive
CCc1ccc(C(=O)C(C)CN2CCCCC2)cc1 (centres undefined) | inactive
CN1CCN(c2c(F)cc3c(=O)c(C(=O)O)cn4c3c2SCC4)CC1 | inactive
NC(=S)N/N=C/c1cccnc1 | inactive
CC(C)Cc1ccc(CC(=O)O)cc1 | inactive
CC1(C)OC[C@@H]2O[C@@]3(C(=O)O)OC(C)(C)O[C@H]3[C@@H]2O1 | inactive
CCCCN1C[C@H](O)[C@@H](O)[C@H](O)[C@H]1CO | inactive
CC(CNC1CCCCC1)OC(=O)c1ccccc1 (centres undefined) | inactive
O=C(CN1CCN(Cc2ccc3c(c2)OCO3)CC1)N1c2ccccc2Sc2ccccc21 | inactive
CCCCCCCCCCC[C@@H](C[C@@H]1OC(=O)[C@H]1CCCCCC)OC(=O)[C@H](CC(C)C)NC=O | inactive
CN1CCC(OC(c2ccccc2)c2ccccc2)CC1 | inactive
C/C=C/C=N/NC(=O)c1ccncc1 | inactive
CC[N+](C)(CC)CCOC(=O)C(O)(c1ccccc1)C1CCCCC1 (centres undefined) | inactive
NS(=O)(=O)c1ccc(Cl)c(S(N)(=O)=O)c1 | inactive
CCN(CC)CCOC(=O)C(Cc1cccc2ccccc12)CC1CCCO1 (centres undefined) | inactive
Clc1cccc(C(c2ccc3nc[nH]c3c2)n2ccnc2)c1 (centres undefined) | inactive
CCOc1ccccc1C(N)=O | inactive
Nc1nc(N)c(-c2ccccc2)s1 | inactive

SMILES | Potency
O=C(O)Cc1csc(-c2ccc(Cl)cc2)n1 | inactive
N#C/C(=C1\SCC(c2ccccc2Cl)S1)n1ccnc1 (centres undefined) | inactive
COc1ccc(-c2cc(C(F)F)nn2-c2ccc(S(N)(=O)=O)cc2)cc1F | inactive
CC(C)NCC(O)c1ccc2ccccc2c1 (centres undefined) | inactive
CCN1/C(=C/C=C/c2sc3ccccc3[n+]2CC)Sc2ccccc21 | inactive
CN1CCN(C2=Nc3ccccc3Sc3ccc(Cl)cc32)CC1 | inactive
O=S(=O)(O)c1ccc(O)cc1 | inactive
COc1cc(C(=O)NCc2ccc(OCCN(C)C)cc2)cc(OC)c1OC | inactive
COc1ccc(CN(CCN(C)C)c2ncccn2)cc1 | inactive
Cc1cc(CC(=O)O)c(C)n1-c1ccc(Cl)cc1 | inactive
CCOc1ccc(NC(C)=O)cc1 | inactive
O=C(CCN1CCN2CCCC2C1)N1c2ccccc2Sc2ccc(Cl)cc21 (centres undefined) | inactive
C=C[C@@]1(C)CC(=O)[C@]2(O)[C@@]3(C)[C@@H](O)CCC(C)(C)[C@@H]3[C@H](O)[C@H](OC(C)=O)[C@@]2(C)O1 | inactive
NCCNC(=O)c1ccc(Cl)cn1 | inactive
NS(=O)(=O)c1cc2c(cc1Cl)NC(CC1CCCC1)NS2(=O)=O (centres undefined) | inactive
CCCCCCCCOc1ccc(C(=O)c2ccccc2)c(O)c1 | inactive
FC1(F)C(F)(F)C(F)(F)C2(F)C(F)(F)C(F)(F)C(F)(F)C(F)(F)C2(F)C1(F)F (centres undefined) | inactive
C#C[C@]1(O)CC[C@H]2[C@@H]3CCC4=CC(=O)CC[C@@H]4[C@H]3CC[C@@]21CC | inactive
CC(=O)Oc1ccc(C)cc1 | inactive
